Bioassay records as filed in PubChem BioAssay.
IMPase Li cell = IMPase inhibition in cells with lithium potentiation | CHO-M1 cells, IP1 TR-FRET (IP-One), carbachol + lithium | Potency, µM (highest dose often 59.4 µM), hits mostly inhibitors | 210,000 compounds, 0.35% hits; active = well fitted curve in the direction sought with a large enough effect; inconclusive = small, poorly fitted or top-dose-only effect, or another doubt; inactive = no such curve, though single readings can be large; an effect the other way counts as inactive or inconclusive;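 note: IP1 builds up when IMPase is blocked and the TR-FRET signal falls; nearly all actives have a fitted effect of over 50% in size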
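CHO cells stably expressing M1 receptor (2000/well) were cultured 16–30 h, then exposed to compounds with a small lithium addition for 30 min at 37C. IP1 was measured by TR-FRET competition; AC50 from Hill fits.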
ALDH1A1 block = inhibitors of human aldehyde dehydrogenase 1A1 | 220,000 compounds, 7.3% hits | Purified ALDH1A1, NADH fluorescence, propionaldehyde substrate | Potency, µM (series often up to 75.3 µM), hits mostly inhibitors | P00352
HPGD inh = inhibitors of human 15-hydroxyprostaglandin dehydrogenase (HPGD). P15428. purified HPGD, NADH fluorescence kinetic, PGE2 substrate. Potency, µM, usual class: inhibitors. 150,000 compounds, 4.3% hits. AID 894
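NADH formation kinetics: reaction with 30 uM PGE2 and 1 mM NAD+ (final), 20 nM enzyme, Tris-HCl pH 8 with Tween 20, after 15 min compound preincubation at room temperature. Fluorescence change, last versus first of five reads.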
PNC assembly inh = inhibitors of perinucleolar compartment assembly. PC3M PTB-GFP, PNC prevalence imaging, 16 h; hits give low values. activity change (PNC), negative = inhibition, % at 10 µM. 140,000 compounds, 3.1% hits;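 active = readout at or below -70, meaning at least 70% loss of cells showing the perinucleolar compartment, a nuclear body marking cancer cells; inconclusive = readout between -30 and a set limit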
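PC3M cells stably expressing PTB-GFP, 750–1000 cells/well, treated 16 h at 37 °C with compound (23 nl of library stock), in duplicate. After paraformaldehyde fixation and Hoechst stain, imaged at 20x; PNC prevalence scored by image analysis.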
IMPase cell inh = IMPase inhibition in cells; P97697; CHO-M1 cells, IP1 accumulation, HTRF TR-FRET ratio; 120,000 tested, under 10 active; inhibition (IP1 accumulation), % at 46.1 µM; active = well fitted curve in the direction sought with a large enough effect in the signal ratio, not every such curve was filed as active; inconclusive = small, poorly fitted or top-dose-only effect, or a change in a side signal; inactive = no such curve, though single readings can be large or run the other way; the % refers to the signal ratio;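 note: cells stimulated with carbachol in lithium chloride buffer; higher means more IMPase inhibition seen as more IP1 and lower FRET ratio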
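Carbachol-driven Gq signalling in CHO-M1 cells (2000/well) generates IP1. Compounds that block IMPase raise IP1 and so reduce the FRET signal from Eu-anti-IP1 and d2-IP1 after a 10 min room-temperature lysis.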
12-hLO inh = 12-hLO (ALOX12) enzyme inhibition; 150,000 compounds, 0.12% hits; Potency, µM (top dose mostly 57.1 µM), usual class: inhibitors; purified 12-hLO, xylenol orange hydroperoxide absorbance; P18054; active = well fitted curve in the direction sought with a large enough effect; inconclusive = small, poorly fitted or top-dose-only effect, or another doubt; inactive = no such curve, though single readings can be large; an effect the other way counts as inactive or inconclusive; note: nearly all actives have a fitted effect of over 55% in size
Target sequence (P18054 whole entry, looked up): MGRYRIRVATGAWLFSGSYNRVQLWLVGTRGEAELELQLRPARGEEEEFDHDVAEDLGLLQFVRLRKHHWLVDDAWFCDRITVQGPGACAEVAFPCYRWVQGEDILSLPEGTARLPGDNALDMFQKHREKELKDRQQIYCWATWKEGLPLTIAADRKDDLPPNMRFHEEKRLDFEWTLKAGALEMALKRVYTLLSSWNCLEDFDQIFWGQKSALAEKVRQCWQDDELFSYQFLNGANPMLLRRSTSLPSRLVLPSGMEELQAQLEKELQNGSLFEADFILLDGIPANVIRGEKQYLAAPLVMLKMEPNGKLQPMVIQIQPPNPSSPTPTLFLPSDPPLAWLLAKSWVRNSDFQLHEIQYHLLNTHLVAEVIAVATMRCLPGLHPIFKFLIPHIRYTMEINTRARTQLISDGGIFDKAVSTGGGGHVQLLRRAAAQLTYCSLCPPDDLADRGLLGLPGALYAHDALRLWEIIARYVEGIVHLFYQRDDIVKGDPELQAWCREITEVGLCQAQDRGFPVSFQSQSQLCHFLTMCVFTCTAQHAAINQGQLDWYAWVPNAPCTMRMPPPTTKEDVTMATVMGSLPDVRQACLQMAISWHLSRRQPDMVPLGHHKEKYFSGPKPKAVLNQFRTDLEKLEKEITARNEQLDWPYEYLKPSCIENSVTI
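Hydroperoxide formation by human 12-lipoxygenase from 40 uM arachidonic acid was followed colorimetrically via ferric-xylenol orange complex, using the 573/405 nm absorbance ratio. Enzyme concentration was 150 nM, with 30 min reaction at room temperature.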
A number is an active result; n = inactive; u = inconclusive; x = not tested or not shown; [ ] = another dose, or the depositor's remark. Sampled rows, rich in hits. Any-hit rate of the full collection: about 11%. Unless noted, calls come from the whole dose curve; as a rule, active = well fitted inhibition curve with a large enough effect (not every such curve was filed as active); inconclusive = small, poorly fitted or top-dose-only effect, or another doubt; inactive = no such curve, though single readings can be large or run the other way.

SMILES	IMPase Li cell	ALDH1A1 block	HPGD inh	PNC assembly inh	IMPase cell inh	12-hLO inh
Cc1cnc(CNc2ncncc2-c2ccccc2C#N)cn1	n	n	n	x	x	n
O=C(Nc1ccon1)c1ccc(Cl)s1	n	n	17.8µM	u	n	n
CN[C@@H](c1ccncc1)[C@@H](NC)c1ccncc1	n	n[13.5 µM]	n	x	x	n[11.4 µM]
CC(=O)NCCNc1cc(-c2ccccc2C)ncn1	n	n	x	x	x	x
O=C(CSc1nc2ccccc2c(=O)n1-c1ccccc1)N/N=C/C=C/c1ccccc1[N+](=O)[O-]	n	2.8µM	x	x	x	x
COc1nccnc1NS(=O)(=O)c1ccc(NC(=S)NC(=O)c2ccc(F)cc2)cc1	n	14.1µM	n	u	x	u
Cc1nc(C)c(C(=O)C2=C(O)C(=O)N(CCN(C)C)C2c2ccccc2)s1 (stereo not given)	n	n	n	u	n	n
Cc1nc(NS(=O)(=O)c2ccccc2)sc1C(=O)NN	n	n	x	x	x	x
COc1ccccc1-c1nnc2sc(C3CCCCC3)nn12	n	n	28.2µM	n	n	n
COc1ccc(/C=C2\N=C(c3c(-c4ccccc4)noc3C)OC2=O)cc1OC	n	n	n	n	n	n
COc1ccc2nc(C)cc(SCC(=O)N/N=C/c3ccc(O)cc3O)c2c1	n	25µM	n	n	x	n
O=S(=O)(NC1CCCCC1Nc1ccc(Cl)cc1)c1ccccc1 (stereo not given)	n	14.1µM	n	n	x	n
COc1ncnc2c1oc1nc(CC(C)C)c3c(c12)CCCC3	n	14µM	n	u	n	n
COc1ccccc1N1CCN(CC(=O)c2ccc3ccn(C(C)=O)c3c2)CC1	n	u	n	n	n	n
COC(=O)c1n[nH]n(-c2cc(Cl)cc(Cl)c2)c1=O	x	10µM	x	x	x	x
COc1cc(NC(=S)N2CCN(C)CC2)c(OC)cc1Cl	n	n	x	x	x	x
O=C(CSc1nnnn1C1CCCC1)N1CCCc2ccccc21	n	10µM	n	u	u	n
Cc1ccc2cc(/C=N/Nc3nc4ccccc4[nH]3)c(Cl)nc2c1	n	n	n	-87.9	n	n
CCOC(=O)OCC1OC(c2ccc(C(C)=O)cc2)C=CC1Oc1ccc(-c2ccccc2)cc1 (stereo not given)	x	n[13.5 µM]	x	x	x	x
CCCc1[nH]n(-c2ccc([N+](=O)[O-])cc2)c(=O)c1C=NCCCn1ccnc1	n	n	x	x	x	x
Cc1cc(C)n(-c2ccc(C(=O)N3CCc4ccccc43)cc2)n1	n	n	n	n	n	n
Cc1ccc(C2=NN(C(=O)CCl)C(c3cccs3)C2)o1 (stereo not given)	x	1.26µM	x	n	n	n
CN(c1ccccc1)S(=O)(=O)c1ccc(Cl)nc1	n	n	x	x	x	x
CC(C)CCN1CCN(Cc2ccc(N3CCNC3=O)cc2)CC1CCO (stereo not given)	n	n	x	x	x	x
c1ccc(-c2ccc(-c3ccc(C4=NCCN4)cc3)o2)cc1	n	u	u	x	x	n[11.4 µM]
SMILES	IMPase Li cell	ALDH1A1 block	HPGD inh	PNC assembly inh	IMPase cell inh	12-hLO inh
c1cc(CSSCc2ccncc2)ccn1	n	4µM	n	x	x	n[11.4 µM]
NCCCCN	n	n	n	x	n	n
O=[N+]([O-])c1ccccc1CNC(Cc1ccccc1)c1ccccc1 (stereo not given)	n	13µM	n	u	n	n
O=C(NCCO)c1cccc2c1C(=O)c1ccccc1-2	n	20µM	n	u	x	n
CC(=O)Nc1ccc(NC(=O)C(C)OC(=O)CN(C)S(=O)(=O)c2ccc(Cl)cc2)cc1 (stereo not given)	n	n	n	-113	n	n
COc1ccc(CCCn2ncc3c2nc(N)n2nc(-c4ccco4)nc32)cc1	n	n	u	x	x	n[0.00818 µM]
COc1ccc(CNC(=O)CSc2nnnn2-c2ccccc2)cc1	n	11µM	n	u	n	n
C=C1c2ccccc2O[C@H](C(=O)OCC)[C@@H]1CCC(C)C (tested in a mixture with another compound)	n	32µM	n	x	x	n[0.00818 µM]
CC(=O)OCOC(=O)CN(CC(=O)OCOC(C)=O)c1ccccc1OCCOc1ccccc1N(CC(=O)OCOC(C)=O)CC(=O)OCOC(C)=O	n	n	x	x	x	x
COc1ccc(CNC(=O)C(c2ccncc2)N(C(=O)Cc2cccs2)c2ccccc2C)cc1 (stereo not given)	n	u	n	u	n[1.84 µM]	n
